From the supplement of paper PMC10338343
± gives the standard deviation.

Test system: MILI (PIWIL2) piRISC loaded with L1MC piRNA (26 nt)
Assay: pre-steady-state target cleavage rate (min^-1); guide: L1MC piRNA 5'p-UAACUAAAUACUAUGCAAGCUGUAGG; MIWI and MILI are mouse PIWI proteins and EfPiwi is from a freshwater sponge; tags in brackets are library labels; higher = faster piRNA-guided slicing of the target
Conditions: auxiliary factor: 500 nM mouse GTSF1
Procedure, shortened: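 Cleave-'n-Seq used a transcribed, DNA-blocked target RNA library at 0.1 nM and active affinity-purified piRISC with one synthetic guide at 1 nM, with or without 500 nM GTSF1 partner protein, in HEPES–potassium acetate buffer at 33 °C for 0–8 or 0–960 min. Uncleaved targets were sequenced and normalised to depth and to weakly complementary targets, and three trials were pooled with k3 capped at 0.0001 min^-1. The pre-steady-state cleavage rate was estimated by a burst-and-steady-state fit.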

Sequence | pre-steady-state target cleavage rate
UCCUGGUACAGCUUGCAUAGUAUUUAGGUUA | 0.163 ± 0.044
UCCUGCUACAGCUUGCAAAGAAUUUAGUUA | 0.0168 ± 0.0052
UCCUGGAUCAGCUUGCAUUGUAUAUAGUUA | 0.183 ± 0.018
UCCUGGAUCAGCUUGCUAGUAUUUAGUUA | 0.0105 ± 0.0043
UCCUGGAACAGCUUGCUUAGUAUUUAGUUA | 0.264 ± 0.01
UCCUGGAUGUCCUUGCAUAGUAUUUAGUUUA | 0.104 ± 0.015
UCCUGGAUGAGCUUGCUAGUAUUUAGUUA | 0.00709 ± 0.0035
UCCUGGAUGUCGAUGCAUAGUAUUAAGUUA | 0.122 ± 0.017
UCCUGGAUGUGCUUGCAUAGAUUUUAGUUA | 0.00729 ± 0.0044
UCCUGGAUGAGCUUGGAUAGUAUAUAGUUA | 0.122 ± 0.017
UCCUGGAUCAGCUUGCUUAGUAUUUUGUUA | 0.16 ± 0.015
UCCUGGAUCAGCUUGCAAAGUAUUUUGUUA | 0.1 ± 0.018
UCCUGGAUGUCCUUGGAUAGUAUUUAGUUA | 0.153 ± 0.021
UCCUGGAUGUGCUUGCGUAGUAUUUAGUUA | 0.0451 ± 0.013
UCCUGGAUGUCGAUGCAUAGUAAUUUAGUUA | 0.0247 ± 0.008
UCCUGGAUCAGCUUGGAUAGUUUUUAGUUA | 0.0521 ± 0.0089
UCCUGGAUGUCCUUGCUUAGUAUUUAGUUA | 0.0537 ± 0.0095
UCCUGGAUGUCGAUGCAUAGUAUAUUAGUUA | 0.0713 ± 0.015
UCCUGGAUGUCCUUGCUUAGUUUUUAGUUA | 0.0152 ± 0.0067
UCCUGGAUGUGCUUGCAAAGUAUAUAGUUA | 0.0264 ± 0.0072

Sequence | pre-steady-state target cleavage rate
UCCUGGAUGUGCUUGCAUAGUGAUUUAGUUA | 0.00833 ± 0.0042
UCCUGCUACAGCUUGCAUAGAUAUUUAGUUA | 0.0121 ± 0.005
UCCUGGAUGUGGUUGCAUACUAUUUAGUUA | 0.0175 ± 0.0072
UCCUGGAUGUCCUUGCAGAGUAUUUAGUUA | 0.0231 ± 0.011
UCCUGGAACAGCUUGCAUAGUUAUUUAGUUA | 0.0126 ± 0.0059
UCCUGGAUCAGCUUGGUUAGUAUUUAGUAA | 0.256 ± 0.031
UCCUGGAUGUCCUUGGAUAGUAUUUAGUAA | 0.121 ± 0.019
UCCUGGAUCAGGAAGCAUAGUAUUUAGUUA | 0.0634 ± 0.0094
UCCUCCUACAGCUUGGAUUGUAUUUAGUUA | 0.165 ± 0.015
UCCUGGAUGUCGAUAGCAUAGUAUUUAGUUA | 0.0459 ± 0.014
UCCUGGAUGUCGUUGCAUAAUAUUUAGUUA | 0.0662 ± 0.017
UCCUGGAUGUCGAAGCAUAGUAUGUUAGUUA | 0.0233 ± 0.0059
UCCUGGAUGAGCUUGCAUUGUAUAUAGUUA | 0.0992 ± 0.012
UCCUGGAUGUGCAUGCAUAGUUUUUAGUUA | 0.01 ± 0.0069
UCCUGGAUGUCGUUGCAUAGUAUUUAGUCUA | 0.013 ± 0.0062
UCCUGGAUGUCGAACCCAUAGUAUUUAGUUA | 0.0032 ± 0.0019
UCCUGGAUGUCCUAGCAUAGUAUAUAGUUA | 0.0912 ± 0.02
UCCUGGAAGUGCUUGCAUAGUAUUUAGUUA | 0.127 ± 0.013
UCCUGGAUGUGCUUGCAUAGUUAUUUAGUUA | 0.0061 ± 0.0048
UCCUGGUACAGCUACCAUAGUAUUUAGUAA | 0.28 ± 0.04

Same assay, conditions: auxiliary factor: none (no GTSF1)

Sequence | pre-steady-state target cleavage rate
UCCUGGUACAGCUUGCAUAGUAUUUAGGUUA | 0.00633 ± 0.0032
UCCUGCUACAGCUUGCAAAGAAUUUAGUUA | 0.00324 ± 0.0017
UCCUGGAUCAGCUUGCAUUGUAUAUAGUUA | 0.00663 ± 0.0022
UCCUGGAUCAGCUUGCUAGUAUUUAGUUA | 0.00365 ± 0.0022
UCCUGGAACAGCUUGCUUAGUAUUUAGUUA | 0.00723 ± 0.0021
UCCUGGAUGUCCUUGCAUAGUAUUUAGUUUA | 0.00891 ± 0.0035
UCCUGGAUGAGCUUGCUAGUAUUUAGUUA | 0.00421 ± 0.0027
UCCUGGAUGUCGAUGCAUAGUAUUAAGUUA | 0.0035 ± 0.0025
UCCUGGAUGUGCUUGCAUAGAUUUUAGUUA | 0.00375 ± 0.0024
UCCUGGAUGAGCUUGGAUAGUAUAUAGUUA | 0.00462 ± 0.0024
UCCUGGAUCAGCUUGCUUAGUAUUUUGUUA | 0.00583 ± 0.0022
UCCUGGAUCAGCUUGCAAAGUAUUUUGUUA | 0.00456 ± 0.0025
UCCUGGAUGUCCUUGGAUAGUAUUUAGUUA | 0.00762 ± 0.0021
UCCUGGAUGUGCUUGCGUAGUAUUUAGUUA | 0.0145 ± 0.0037
UCCUGGAUGUCGAUGCAUAGUAAUUUAGUUA | 0.00496 ± 0.0023
UCCUGGAUCAGCUUGGAUAGUUUUUAGUUA | 0.00364 ± 0.0024
UCCUGGAUGUCCUUGCUUAGUAUUUAGUUA | 0.00574 ± 0.0022
UCCUGGAUGUCGAUGCAUAGUAUAUUAGUUA | 0.00716 ± 0.0023
UCCUGGAUGUCCUUGCUUAGUUUUUAGUUA | 0.00494 ± 0.0023
UCCUGGAUGUGCUUGCAAAGUAUAUAGUUA | 0.00311 ± 0.0024

Sequence | pre-steady-state target cleavage rate
UCCUGGAUGUGCUUGCAUAGUGAUUUAGUUA | 0.007 ± 0.0031
UCCUGCUACAGCUUGCAUAGAUAUUUAGUUA | 0.00419 ± 0.0019
UCCUGGAUGUGGUUGCAUACUAUUUAGUUA | 0.00525 ± 0.0036
UCCUGGAUGUCCUUGCAGAGUAUUUAGUUA | 0.00501 ± 0.0024
UCCUGGAACAGCUUGCAUAGUUAUUUAGUUA | 0.00339 ± 0.0029
UCCUGGAUCAGCUUGGUUAGUAUUUAGUAA | 0.00444 ± 0.0025
UCCUGGAUGUCCUUGGAUAGUAUUUAGUAA | 0.00376 ± 0.0019
UCCUGGAUCAGGAAGCAUAGUAUUUAGUUA | 0.00311 ± 0.0023
UCCUCCUACAGCUUGGAUUGUAUUUAGUUA | 0.00457 ± 0.002
UCCUGGAUGUCGAUAGCAUAGUAUUUAGUUA | 0.00341 ± 0.0026
UCCUGGAUGUCGUUGCAUAAUAUUUAGUUA | 0.00621 ± 0.0023
UCCUGGAUGUCGAAGCAUAGUAUGUUAGUUA | 0.00487 ± 0.0021
UCCUGGAUGAGCUUGCAUUGUAUAUAGUUA | 0.00388 ± 0.0029
UCCUGGAUGUGCAUGCAUAGUUUUUAGUUA | 0.00641 ± 0.003
UCCUGGAUGUCGUUGCAUAGUAUUUAGUCUA | 0.00433 ± 0.0036
UCCUGGAUGUCGAACCCAUAGUAUUUAGUUA | 0.00424 ± 0.0023
UCCUGGAUGUCCUAGCAUAGUAUAUAGUUA | 0.00315 ± 0.0027
UCCUGGAAGUGCUUGCAUAGUAUUUAGUUA | 0.00836 ± 0.0022
UCCUGGAUGUGCUUGCAUAGUUAUUUAGUUA | 0.00419 ± 0.0033
UCCUGGUACAGCUACCAUAGUAUUUAGUAA | 0.00528 ± 0.0023
